LEDGF integ inh: blockers of LEDGF/p75-dependent integrase strand transfer – biochemical, TR-FRET, high throughput, primary screen | TR-FRET IN-LEDGF/p75 DNA integration, Eu/Cy5 | inhibition, % at 3.7 µM | hit rate 0.64% among 370,000 | AID 743269, 2014;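 active = inhibition above the screen-wide mean plus 3 SD, cut at about 13% in these data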;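 note: signal is the Cy5 over europium emission ratio at 671 and 618 nm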
MBD2 DNA inh: inhibitors of MBD2 binding to methylated DNA, primary screen, biochemical, TR-FRET, DNA-binding domain, human; Methyl-CpG-binding domain protein 2 (Homo sapiens), Q9UBB5; hit rate 0.31% among 370,000; inhibition, % at 4.4 µM; MBD2 binding to methylated oligonucleotide; in the data active = inhibition above about 13%
Target sequence (Q9UBB5 whole entry, looked up, the tested form may be a part): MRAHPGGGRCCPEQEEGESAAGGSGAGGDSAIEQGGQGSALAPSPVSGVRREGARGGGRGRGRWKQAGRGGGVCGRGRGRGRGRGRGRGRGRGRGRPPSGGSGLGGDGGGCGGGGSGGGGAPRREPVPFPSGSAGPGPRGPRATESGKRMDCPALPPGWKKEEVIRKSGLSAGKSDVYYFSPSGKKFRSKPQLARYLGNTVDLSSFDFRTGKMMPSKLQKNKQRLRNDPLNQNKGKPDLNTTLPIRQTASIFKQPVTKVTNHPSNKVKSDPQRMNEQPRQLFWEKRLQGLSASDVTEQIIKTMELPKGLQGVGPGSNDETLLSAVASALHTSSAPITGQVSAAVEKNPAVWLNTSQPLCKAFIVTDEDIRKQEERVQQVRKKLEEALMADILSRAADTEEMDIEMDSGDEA
PRMT1 inh: PRMT1 methyltransferase inhibitors, primary screen, biochemical, fluorescence polarization; recombinant PRMT1, activity-based probe fluorescence polarization; inhibition, % at 2.79 µM; hit rate 1.3% among 370,000; AID 652257, 2013;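 active = inhibition above about 21% made by adding two undisclosed values, limit read from the data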
UHRF1 MBD2 ctr: UHRF1 methylated DNA binding inhibitors, primary screen, counter-screen for MBD2 inhibitor project, biochemical, TR-FRET, human UHRF1, single concentration. E3 ubiquitin-protein ligase UHRF1 (Homo sapiens), Q96T88. UHRF1 binding to methylated oligo. inhibition, % at 4.4 µM. hit rate 0.75% among 370,000. AID 687016, 2013; in the data active = inhibition above about 21%;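 note: UHRF1 SRA domain binding a hemimethylated CpG hairpin DNA probe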
IN multimer up: HIV-1 IN multimer formation enhancers, counter-screen for LEDGF/p75 integration inhibitor project, biochemical, TR-FRET. shares compounds with LEDGF integ inh. TR-FRET HIV-1 integrase multimerization. activation, % at 7.7 µM. hit rate 17% among 2,000; in the data active = activation above about 8.9%
TR-FRET interf: TR-FRET optical interference artefacts, confirmation, artefact control for LEDGF/p75-dependent integration inhibitor project, biochemical, HIV-1 IN multimerization. shares compounds with LEDGF integ inh. TR-FRET optical interference counterscreen. inhibition, % at 7.7 µM. 2,000 tested, under 10 active. AID 1053135, 2014;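 active = inhibition above the mean over all tested compounds plus 3 SD, which no compound reached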
LEDGF integ conf: inhibitors of HIV-1 IN-LEDGF/p75 DNA integration, confirmation, biochemical, TR-FRET. hit rate 36% among 2,000. shares compounds with LEDGF integ inh. AID 1053136, 2014. inhibition, % at 3.7 µM. TR-FRET LEDGF/p75-dependent HIV-1 integration; in the data active = inhibition above about 14%
Numbers stand for hits; . = inactive; / = no result shown. Only some compounds are listed: those with a hit (about 2.5% of all), similar ones and a draw of the others.

SMILES | LEDGF integ inh | MBD2 DNA inh | PRMT1 inh | UHRF1 MBD2 ctr | IN multimer up | TR-FRET interf | LEDGF integ conf
COc1ccc(C(=O)N2N=C3CC(C)(C)OCC3C2c2ccccc2)cc1 (configuration not stated) | 66 | . | . | . | . | . | .
COc1ccc([C@H]2C[C@@H](O)[C@H](n3cc(C4CC4)nn3)CN2Cc2cccs2)cc1 | . | . | . | . | / | / | /
Nc1ccc(N2CCN(CCCCN3C(=O)C4CCCN4C3=O)CC2)cc1 (configuration not stated) | 22 | . | . | . | . | . | .
S=c1[nH]c(-c2ccccc2)cn1/N=C/c1ccccc1Br | . | . | . | . | / | / | /
COC/C=C/C1=CC2=CC(=O)C(C)(OC(=O)c3cnc4ccccc4n3)C(=O)C2=CN1Cc1ccccc1 (configuration not stated) | 15 | . | . | . | . | . | .
O=C(CCn1cccn1)Nc1ccc(-c2ccno2)cc1 | . | . | . | . | / | / | /
COc1cc(C2OCC3C(c4ccc(OC5OC(CO)C(O)C(O)C5O)c(OC)c4)OCC23)ccc1O (configuration not stated) | 32.5 | . | . | . | 33.8 | . | 14.9
CC(C)C[C@@H](CNCC(=O)[C@H](CC(C)C)NC(=O)c1[nH]cnc1C(=O)N[C@@H](C)CN)NC(=O)c1nc[nH]c1C(=O)N[C@@H](Cc1ccccc1)C(=O)O | . | . | . | . | / | / | /
Cc1cc(C)n2nc(-c3ccsc3-n3c(C)ccc3C)cc2n1 | 24.1 | . | . | . | . | . | 20.2
CCCCc1cc(=O)oc2cc(OC3CCCCC3=O)ccc12 (configuration not stated) | 18 | . | . | . | . | . | .
CC(=O)c1cnc2cc(-c3ccc(C)cc3)nn2c1C | . | . | . | . | / | / | /
CCCCCCn1c(=O)n2n(c1=O)[C@@H]1CN(S(=O)(=O)c3ccc(C)cc3)C[C@]1(O)[C@@H](OC(=O)NC1CCCC1)C2 | . | . | . | . | / | / | /
Cn1c(SCC(=O)NC(=O)NCc2ccco2)nnc1-c1ccccc1 | 22 | . | . | 22 | . | . | .
COc1cc(/C=C2\OC(=O)c3c(OC)cccc32)ccc1O | . | . | . | . | / | / | /
CC(C)c1c(C(=O)N/N=C/c2cccc(OCc3ccc(F)cc3)c2)nnn1-c1nonc1N | . | . | . | . | / | / | /
O=C1C=C(N2CCOCC2)c2ccccc2C1=O | 22 | . | . | . | . | . | 72
Cc1ccc(S(=O)(=O)N2CCCC2)cc1C(=O)N1CCN(Cc2ccccc2)CC1 | 22 | . | . | . | . | . | .
COc1cc(C(=O)O)c2c(c1C)OC(=O)c1c(C)cc(O)c(C=O)c1O2 | 17 | . | . | . | . | . | 38
COc1cc(/C=N/NC(=O)c2cccs2)ccc1OCc1ccccc1 | . | . | . | . | / | / | /
Cc1nc([N+](=O)[O-])cn1CC(O)c1ccc(F)cc1 (configuration not stated) | . | . | . | . | / | / | /
O=C(Nc1ccccc1)Nc1ncc([N+](=O)[O-])s1 | . | . | . | . | / | / | /
Cc1ccc(NC(=O)CN(c2ccccc2F)S(C)(=O)=O)cc1 | 20.6 | . | . | . | . | . | .
CN(C)c1ccc(O)c2c1CC1CC3C(N(C)C)C(=O)C(C(N)=O)=C(O)[C@@]3(O)C(=O)C1=C2O (some centres not stated) | 22 | . | . | . | 10.0 | . | .
CC(NC(=O)NC(=O)c1cccc(Cl)c1)c1ccccc1 (configuration not stated) | . | . | . | . | / | / | /
CC(C)c1cccc(-c2csc(C(C)(O)c3ccccc3)n2)c1 (configuration not stated) | 16 | . | . | . | . | . | .
